Among the data in PubChem BioAssay AID463173 (ICCB-Longwood Screening Facility, Harvard Medical School, 2010) are survival values, retold here.

The campaign covered roughly 52,000 compounds. About 4,300 (8.3%) were called active. Only a selection was taken, and actives are over-represented in it overall. A number with no mark means an inactive call. No stated cut-off is given here; in the data, active means survival mostly below about 52% (no sharp cut-off); inactive means mostly above about 56%.

This test concerns DeltatarO mutant. Put plainly: S. aureus survival, RN4220 and DeltatarO strains – OD600, teichoic acid synthesis inhibitors, primary screen (AID 463173). The settings on record: S. aureus RN4220 wild type/DeltatarO growth, OD600, 18 h, stronger effect = lower value, screened at 18.75 µg/mL (by protocol).
Turning to `COc1ccccc1CNC(=O)NCc1noc2ccc(C)cc12`, the survival is 56%.

As for `CC(C)(C)OC(=O)N1CCC(c2c(C(=O)N3CCN(c4ncccn4)CC3)cnn2-c2ccc(F)cc2)CC1`, the survival was 17% (active).

Turning to `COc1ccc2c(CNCc3cccs3)c(C(=O)O)n(Cc3ccc(C)cc3)c2c1`, the survival is 77%.

In the case of `CN(C)CCCNc1nc(-c2ccc(Cl)cc2)cs1`, the survival was 132%.

In the case of `O=C1c2ccccc2-c2nc3ncnn3c(-c3ccc4c(c3)OCO4)c21`, the survival is 49% (active).

For the compound `CC(C)c1ccc(S(=O)(=O)c2nnn3c2nc(NC2CCCC2)c2sccc23)cc1`, the survival was 65%.

As to `CCn1c(CN2CCC(C)CC2)nc2cc(NC(=O)COc3ccc([N+](=O)[O-])cc3)ccc21`, the survival is 82%.

With `COc1ccc(NC(=O)CCCn2c(=O)c3cccn3c3ccccc32)c(OC)c1`, the survival was 57% (active).

`Cc1ccccc1CNC(=O)C(=O)NCC(c1ccc2c(c1)OCO2)N1CCOCC1` (configuration not stated): the survival is 87%.

For `Cc1nn(-c2ccc(N3CCCCC3)nn2)c(C)c1CCC(=O)NCc1ccc(Cl)cc1`, the survival was 79%.

Consider `Cc1ccc(CSc2cn(CC(=O)N3CCCCCC3)c3ccccc23)cc1`, for which the survival is 84%.

For `Cc1cc(C)c2c(=O)cc(C(=O)NCc3ccc(S(N)(=O)=O)cc3)oc2c1`, the survival was 117%.

As for `CCOc1ccc(NC(=O)C(=O)NCCc2sc(-c3ccc(C)cc3)nc2C)cc1`, the survival is 79%.

With `CCN(CC)CCOC(=O)c1ccc(NC(=O)c2cc3cc(OC)ccc3oc2=O)cc1`, the survival is 73%.

In the case of `CC(C)COc1ccc(C(=O)N(Cc2ccc(N(C)C)cc2)Cc2ccco2)cc1`, the survival was 71%.

For `COCCCNC(=O)N1[C@H](c2cccs2)[C@@H](C)C(=O)[C@@H](C)[C@@H]1c1cccs1`, the survival is 47%.

Turning to `COc1ccc(-c2nc3scc(CCNS(=O)(=O)c4ccc(C)cc4)n3n2)cc1`, the survival is 70%.

Turning to `CCn1cc(C(=O)OCC(=O)Nc2cc(Cl)ccc2C)c(=O)c2ccc(C)nc21`, the survival is 74%.

Take `COc1ccc(CCNC(=O)CCn2c(=O)c3ccccc3n(Cc3ccccc3F)c2=O)cc1OC`: the survival is 93% (active).

On to `Cc1ccc2nc3sc(C(=O)Nc4ccc(F)cc4)cc3cc2c1`, for which the survival is 37% (active).

Take `CCc1ccccc1NC(=O)N1CC(CC)Oc2ccc(Cl)cc21` (configuration not stated): the survival was 44%.

In the case of `Cc1c(C(=O)Nc2ccccc2Cl)sc2ncnc(N(C)C3CCCCC3)c12`, the survival was 92%.

As for `CCc1nc2cccnc2n1-c1ccc(CC(=O)Nc2ccc(C)cc2)cc1`, the survival was 78%.

As for `Cc1cccc(NC(=O)COc2ccc3oc4c(c3c2)CCCC4)c1`, the survival is 40% (active).

On to `CC1=CC(C)C(/C=N/O)C(C)C1` (configuration not stated), for which the survival is 94%.

As for `CCCN1C(=O)C(O)(CC(=O)c2ccc(OC)c(OC)c2)c2ccccc21` (configuration not stated), the survival was 146%.

With `Cc1ccc(SCc2nc(-c3ccc(C(=O)NCc4ccc(Cl)cc4)cc3)oc2C)cc1`, the survival is 76%.

As to `COc1ccccc1NC(=O)c1ccc(CN2C(=O)C(C)=C(c3ccc(C)c(C)c3)S2(=O)=O)cc1`, the survival was 83%.

For the compound `COc1cc(C2c3c(-c4cc(C)ccc4O)n[nH]c3C(=O)N2Cc2ccco2)cc(OC)c1OC` (configuration not stated), the survival is 66%.

As to `Oc1ccccc1Nc1nc(-c2ccccc2)c2cc(Cl)ccc2n1`, the survival is 71%.

Regarding `COc1cccc(Nc2nc3ccc(C)cc3nc2-n2nc(C)cc2C)c1`, the survival is 88%.

`COc1ccc(S(=O)(=O)N(C(=O)c2ccncc2)c2ccc3oc(C)c(C(C)=O)c3c2)cc1`: the survival was 152%.

`Cc1ccc(Cl)cc1N1CCN(C(=O)COCc2cc(-c3ccc4c(c3)OCO4)on2)CC1`: the survival was 95%.

On to `COc1ccc(NS(=O)(=O)c2cnc(N)nc2)cc1Cl`, for which the survival is 67%.

Take `CC1CCC2C(C1)Nc1c(C(=O)O)cccc1C2(C)C` (configuration not stated): the survival was 40% (active).

Take `Cc1ccc2nc(NC(=O)c3nc(SCc4ccccc4C)ncc3Cl)sc2c1`: the survival was 98%.

Consider `Cc1ccccc1Cn1c2ccccc2c2cnn(CC(=O)NC3CCCCCC3)c(=O)c21`, for which the survival was 87%.

`Cc1oc(-c2cccc(Cl)c2)nc1CN1CCC(C(=O)NCCc2ccc(Cl)cc2)CC1`: the survival was 87%.

For `Cn1c(=O)c2c(-c3ccccc3)n3c(c2n(C)c1=O)C(c1cccc([N+](=O)[O-])c1)Nc1ccccc1-3` (configuration not stated), the survival was 53%.

For `CCCCN(CCCC)CC(O)Cn1cc(/C=C/C(=O)c2ccccc2)c2ccccc21` (configuration not stated), the survival is 5% (active).

Regarding `O=c1n(Cc2cccc(C(F)(F)F)c2)c2ccccc2c2nc(-c3ccccc3)nn12`, the survival was 80%.

For the compound `Cc1cccc(NC(=O)Cn2c(=O)c3cccn3c3ccccc32)c1C`, the survival was 43% (active).

Regarding `COc1ccc(C2Nc3ccccc3-c3nnc(SC)nc3O2)cc1C` (configuration not stated), the survival was 67%.

Consider `Cc1ccc(NC(=O)c2cc3nc(-c4ccccc4)cc(-c4ccccc4)n3n2)cc1`, for which the survival is 60%.

With `COc1ccc2c(c1)N(C)/C(=C1/SC(=Nc3ccc(C)cc3)N(C)C1=O)S2`, the survival was 102%.

`CCOc1ccccc1NC(=O)Cn1nnc2sc3c(c2c1=O)CCC(C(C)(C)C)C3` (configuration not stated): the survival was 106%.

Regarding `Cc1cc(OCC(=O)NCCc2nc3ccccc3[nH]2)cc(C)c1Cl`, the survival is 44% (active).

On to `Cc1ccc(Cl)cc1N1CCN(CCNC(=O)Nc2ccc(Cl)cc2)CC1`, for which the survival was -4% (active).

Regarding `CCn1c(=O)c2cc(C(=O)Nc3cccc(C(F)(F)F)c3)sc2c2ccccc21`, the survival was 84%.

With `COc1ccc(-c2nnc(SCc3nnc(-c4ccccc4)o3)o2)cc1OC`, the survival is 73%.

On to `Cn1c(=O)c2sccc2n2c(CCCC(=O)Nc3ccc(Oc4ccccc4)cc3)nnc12`, for which the survival was 53%.

In the case of `COc1ccc(-c2cc(C(F)(F)F)nc(SCC(=O)N3CCCCC3)n2)cc1`, the survival was 74%.

Turning to `NC(=O)CN1C(=O)C2(SCC(=O)N2c2cccc(F)c2)c2ccccc21` (configuration not stated), the survival was 78%.

In the case of `COc1cc(C(CC(=O)NCc2ccccc2)N2Cc3ccccc3C2=O)cc(OC)c1OC` (configuration not stated), the survival is 135%.

Regarding `COc1ccc(CNC(=O)Cn2c(=O)cc(-c3ccccc3)c3c(C)nn(C)c32)cc1`, the survival was 67%.

For the compound `COc1ccc(CC(=O)Nc2sc3c(c2C(=O)Nc2cccc(Cl)c2)CCCCC3)cc1`, the survival is 59%.

In the case of `Cc1ccc(O)c(NC(=O)c2cc(-c3ccccc3O)no2)c1`, the survival was 80%.
